From ChEMBL document CHEMBL3433997, “St. Jude Leishmania screening dataset” (2016) come the findings set out here.

Assay type in all cases: functional
For assay [1], the target named is Solute carrier family 2, facilitated glucose transporter member 1 (Homo sapiens) (UniProt P11166). As to the kind of experiment: ST_JUDE_LEISH: Cytotoxicity at 2uM final concentration against transgenic Leishmania Mexicana promastigotes LmGLUT1 that are glucose transport deficient and complemented with the human glucose transporter GLUT1. Activity is measured by DNA content using SYBR green in vitro.

Assay [2] deals with Hexose transporter 1 (Plasmodium falciparum) (UniProt O97467). As to the kind of experiment: ST_JUDE_LEISH: Cytotoxicity at 2uM final concentration against transgenic Leishmania Mexicana promastigotes LmPfHT that are glucose transport deficient and complemented with the Plasmodium falciparum hexose transporter. Activity is measured by DNA content using SYBR green in vitro.
For assay [3], the target named is Glucose transporter (Leishmania mexicana) (UniProt O61059). As to the kind of experiment: ST_JUDE_LEISH: Cytotoxicity at 2uM final concentration against transgenic Leishmania Mexicana promastigotes LmGT2 that are glucose transport deficient and complemented with the L. Mexicana glucose transporter 2. Activity is measured by DNA content using SYBR green in vitro.

Solute carrier family 2, facilitated glucose transporter member 1 (Homo sapiens), sequence (P11166 whole entry): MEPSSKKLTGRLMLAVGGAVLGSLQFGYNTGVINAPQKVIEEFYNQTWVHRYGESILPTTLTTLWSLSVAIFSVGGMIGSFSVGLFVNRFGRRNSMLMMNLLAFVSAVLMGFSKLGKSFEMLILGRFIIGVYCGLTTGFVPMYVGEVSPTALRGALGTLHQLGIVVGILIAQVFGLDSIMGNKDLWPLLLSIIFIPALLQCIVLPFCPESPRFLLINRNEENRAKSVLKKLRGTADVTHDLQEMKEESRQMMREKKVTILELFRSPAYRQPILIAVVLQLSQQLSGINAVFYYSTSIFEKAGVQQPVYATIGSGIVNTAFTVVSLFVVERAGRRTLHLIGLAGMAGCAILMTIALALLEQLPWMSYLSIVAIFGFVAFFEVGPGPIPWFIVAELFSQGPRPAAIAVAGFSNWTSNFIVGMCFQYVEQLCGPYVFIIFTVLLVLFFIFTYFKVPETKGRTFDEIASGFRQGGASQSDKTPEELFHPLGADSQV

For the compound `O=C(Nc1ccc(Cn2ncc(N3CCCNCC3)c(Cl)c2=O)cc1)Nc1ccc(F)cc1[N+](=O)[O-]`, the inhibition (usually the drop in the measured response relative to a control, in per cent) was 10.2% in assay [1], 11.4% in assay [2] and 5.42% in assay [3].

For the compound `CCC1(CC)CN(c2ccccc2)c2ccc(O)cc2S(=O)(=O)C1CC(C)C` (stereo not given), the inhibition in assay [1] stood at 0.72%; in assay [2] it was 0.32%; in assay [3], 0.3%.

For `CC(C)c1ccc(NC(=O)c2ccc(C(=O)NC3CCN(Cc4ccsc4)C3)cc2)cc1` (stereo not given), the inhibition in assay [1] was 2.74%; in assay [2] it was 4.64%; in assay [3] it was 0.52%.

Take `CC(=O)Nc1cccc(C(=O)Nc2cccc(-c3cccc(-c4nc5ccccc5[nH]4)c3)c2)c1`: the inhibition in assay [1] was 16.4%; in assay [2], 15.5%; in assay [3], 17.4%.

Take `CCOC(=O)c1cncc(/C=C/c2cc(C)cnc2N)c1`: the inhibition in assay [1] is 5.82%; in assay [2], 8.59%; in assay [3], 8.04%.
